Results filed as inconclusive are left out. Active and inactive are the calls of the source. Unless noted, the call rests on the fitted dose curve; in most records, active means well fitted curve in the direction sought with a large enough effect in the repeat runs; inconclusive means weak or mixed curves; inactive means no such curve, though single readings can be large; an effect the other way counts as inactive or inconclusive.
Columns and labels:
[1] = qHTS assay to identify small molecule HDAC inhibitors (AID 1259364);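 further: wild-type HCT-116 cells with endogenous class I/II HDAC activity; top concentration of the series differs between compounds; nearly all actives have a fitted effect of over 45% in size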
Procedure, shortened: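 Quantitative high-throughput format: overnight-seeded HCT-116 cells got compounds for 2 hr at 37C; HDAC-Glo I/II reagent added, 30 min RT, luminescence measured.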

[2] = qHTS assay to identify small molecule HDAC inhibitors - cell viability counter screen (AID 1259365); further: series mostly up to about 92 µM; nearly all actives have a fitted effect of over 50% in size
Procedure, shortened: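 To flag cytotoxic hits, 1,500 wild-type HCT-116 cells per well, plated the day before, receive test compounds for 2hr at 37 C before CellTiter-Glo reagent and a luminescence read.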

[3] = qHTS assay to identify small molecule agonists of the sonic hedgehog signaling (Shh) pathway - cell viability counter screen (AID 1259366); further: nearly all actives have a fitted effect of over 50% in size
Procedure, shortened: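 Fluorescence from CellTiter-Fluor reports live cells in this counter screen. NIH/3T3-derived Gli1-Luc reporter cells receive test compounds for 24hr at 37C; reagent goes in at 23hr.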

[4] = qHTS assay to identify small molecule antagonists of the sonic hedgehog signaling (Shh) pathway - cell viability counter screen (AID 1259367); further: nearly all actives have a fitted effect of over 55% in size
Procedure, shortened: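 CellTiter-Fluor signal in conditioned medium-stimulated 3T3 Gli1-Luc cells, 23 hr compound exposure, 37C.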

[5] = qHTS assay to identify small molecule agonists of the sonic hedgehog signaling (Shh) pathway (AID 1259368; calls by dose curve;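 further: NIH/3T3-derived 3T3Gli1-Luc cells carrying a stable Gli1-driven firefly luciferase reporter; series mostly up to about 92 µM; nearly all actives have a fitted effect of over 15% in size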)
Procedure, shortened: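 Quantitative high-throughput format using a Gli1-driven firefly luciferase reporter line derived from NIH/3T3 cells. After a 24 hr compound treatment at 37 C and 5% CO2, luminescence reported Gli1 response element activity.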

[6] = biological target: Estrogen receptor beta (Homo sapiens) (UniProt Q92731); assay: qHTS assay to identify small molecule agonists of the estrogen receptor beta (ER-beta) signaling pathway (AID 1259377; active means well fitted activation curve with a large enough effect in the signal ratio in the repeat runs, not every such curve was filed as active; the % refers to the signal ratio)
Chain of Estrogen receptor beta (Homo sapiens) (Q92731 whole entry, looked up): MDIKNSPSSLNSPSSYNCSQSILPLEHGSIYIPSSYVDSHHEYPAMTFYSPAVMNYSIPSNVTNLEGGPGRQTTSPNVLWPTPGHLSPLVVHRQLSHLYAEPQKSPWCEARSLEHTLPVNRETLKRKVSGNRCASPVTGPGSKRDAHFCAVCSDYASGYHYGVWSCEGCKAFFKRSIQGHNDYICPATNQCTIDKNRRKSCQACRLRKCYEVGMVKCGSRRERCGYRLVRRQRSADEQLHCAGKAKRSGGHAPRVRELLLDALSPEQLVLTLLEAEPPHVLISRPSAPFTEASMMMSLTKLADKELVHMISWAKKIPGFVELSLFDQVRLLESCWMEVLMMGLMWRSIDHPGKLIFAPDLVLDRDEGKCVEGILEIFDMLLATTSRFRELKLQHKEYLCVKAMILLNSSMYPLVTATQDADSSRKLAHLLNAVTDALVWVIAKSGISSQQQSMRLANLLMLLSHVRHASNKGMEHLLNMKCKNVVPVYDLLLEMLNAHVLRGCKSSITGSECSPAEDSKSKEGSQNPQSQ
Procedure, shortened: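 Screening used GripTite ER-beta-UAS-bla cells held in 2% charcoal-stripped FBS medium. After overnight (16 hr) compound incubation at 37C, beta-lactamase activity was detected with a FRET substrate by fluorescence.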

[7] = biological target: Estrogen receptor beta (Homo sapiens) (UniProt Q92731); assay: qHTS assay to identify small molecule antagonists of the estrogen receptor beta (ER-beta) signaling pathway (AID 1259378; active means well fitted inhibition curve with a large enough effect in the signal ratio in the repeat runs, not every such curve was filed as active; the % refers to the signal ratio)
Procedure, shortened: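 Antagonist mode: compounds added to beta-lactamase reporter HEK293T ER-beta-UAS cells stimulated with E2 (1nM final), 16 hr at 37C. LiveBLAzer B/G FRET substrate, 2 hours room temperature, fluorescence read-out.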

[8] = qHTS assay to identify small molecule agonists of the androgen receptor (AR) signaling pathway in the presence of an antagonist - cell viability counter screen (AID 1259379);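 further: MDA-kb2 human breast cancer cells carrying an MMTV luciferase reporter; series mostly up to about 92 µM; nearly all actives have a fitted effect of over 25% in size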
Procedure, shortened: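 Nilutamide-containing (3.0uM final) MDA-kb2 cultures, 3,000 cells/well, were treated with compounds across 15 concentrations. After 16 hr at 37C with no CO2, cell viability was determined by CellTiter-Fluor fluorescence in the luciferase assay wells.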

[9] = qHTS assay to identify small molecule agonists of the estrogen receptor beta (ER-beta) signaling pathway - cell viability counter screen (AID 1259380); further: nearly all actives have a fitted effect of over 30% in size
Procedure, shortened: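 Steps: plate ER-beta-UAS-bla HEK293T cells, rest 6 hr; add compounds in DMSO; incubate 16 hr at 37C, 5% CO2; add FRET substrate 2 hr; add CellTiter-Glo, wait 30 min at room temperature; read luminescence.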

[10] = qHTS assay to identify small molecule antagonists of the estrogen receptor beta (ER-beta) signaling pathway - cell viability counter screen (AID 1259382);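 further: HEK293T cells carrying ER-beta-UAS-bla reporter stimulated with estradiol; series mostly up to about 92 µM; nearly all actives have a fitted effect of over 55% in size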
Procedure, shortened: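 Viability is scored by CellTiter-Glo luminescence (30 min, room temperature) in ER-beta-UAS-bla HEK293T wells already read for reporter fluorescence. Compound exposure lasts 16 hr at 37C alongside 1nM 17-beta-estradiol in charcoal-stripped serum medium.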

[11] = qHTS assay to identify small molecule agonists or antagonists of the thyroid stimulating hormone receptor (TSHR) signaling pathway - wild type cell line counter screen (AID 1259384; calls by dose curve)
Procedure, shortened: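 Counter screen in untransfected Hek293: compounds (15-point titration, triplicate) plus phosphodiesterase inhibitor Ro20-1724 added after 18 h plating; 30 min RT. Intracellular cAMP via competitive d2/cryptate immunoassay, 1 h incubation.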

[12] = biological target: Thyrotropin receptor (Homo sapiens) (UniProt P16473); assay: qHTS assay to identify small molecule antagonists of the thyroid stimulating hormone receptor (TSHR) signaling pathway (AID 1259385; calls by dose curve; further: nearly all actives have a fitted effect of over 20% in size)
Chain of Thyrotropin receptor (Homo sapiens) (P16473 whole entry, looked up): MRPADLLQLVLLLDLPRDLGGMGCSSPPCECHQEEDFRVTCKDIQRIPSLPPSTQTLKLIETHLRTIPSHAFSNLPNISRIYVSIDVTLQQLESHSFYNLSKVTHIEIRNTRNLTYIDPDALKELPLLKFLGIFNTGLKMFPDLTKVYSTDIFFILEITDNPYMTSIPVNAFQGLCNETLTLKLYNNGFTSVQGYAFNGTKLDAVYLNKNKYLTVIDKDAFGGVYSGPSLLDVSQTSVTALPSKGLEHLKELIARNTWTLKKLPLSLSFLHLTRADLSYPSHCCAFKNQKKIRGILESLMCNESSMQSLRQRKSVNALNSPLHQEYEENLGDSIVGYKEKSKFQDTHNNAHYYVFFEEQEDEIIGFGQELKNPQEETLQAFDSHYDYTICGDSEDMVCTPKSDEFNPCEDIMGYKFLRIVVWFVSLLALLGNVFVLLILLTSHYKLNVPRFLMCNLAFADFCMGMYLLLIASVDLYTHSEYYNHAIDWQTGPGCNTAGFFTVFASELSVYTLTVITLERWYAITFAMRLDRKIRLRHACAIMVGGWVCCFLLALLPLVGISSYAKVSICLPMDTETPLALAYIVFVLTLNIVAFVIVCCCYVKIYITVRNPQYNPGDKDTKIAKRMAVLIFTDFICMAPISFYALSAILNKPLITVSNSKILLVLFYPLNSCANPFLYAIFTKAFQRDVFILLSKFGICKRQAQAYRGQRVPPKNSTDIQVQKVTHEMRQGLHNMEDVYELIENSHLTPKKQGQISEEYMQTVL
Procedure, shortened: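 Antagonist mode: compound-treated TSHR-expressing HEK293 cells were stimulated with 1.5 ng/mL TSH (final) in presence of Ro20-1724 for 30 min at RT. HTRF cAMP detection after 1 h; each compound tested at 15 concentrations, triplicate.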

[13] = qHTS assay to identify small molecule agonists of the estrogen receptor alpha (ER-alpha) signaling pathway in the presence of an antagonist - cell viability counter screen (AID 1259386);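 further: series mostly up to about 92 µM; cells exposed to compounds for 22 h at 37 °C before the viability read; nearly all actives have a fitted effect of over 30% in size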
Procedure, shortened: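 In this counter screen, compound effects on VM7Luc4E2 viability were tested in the presence of the antagonist ICI-182,780 at 10.0nM final. Compounds were dosed at 15 concentrations, exposure lasted 22hr, and the CellTiter-Fluor signal was read.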

[14] = biological target: Progesterone receptor (Homo sapiens) (UniProt P06401); assay: qHTS assay to identify small molecule agonists of the progesterone receptor (PR) signaling pathway (AID 1346784; calls by dose curve; further: nearly all actives have a fitted effect of over 30% in size)
Chain of Progesterone receptor (Homo sapiens) (P06401 whole entry, looked up): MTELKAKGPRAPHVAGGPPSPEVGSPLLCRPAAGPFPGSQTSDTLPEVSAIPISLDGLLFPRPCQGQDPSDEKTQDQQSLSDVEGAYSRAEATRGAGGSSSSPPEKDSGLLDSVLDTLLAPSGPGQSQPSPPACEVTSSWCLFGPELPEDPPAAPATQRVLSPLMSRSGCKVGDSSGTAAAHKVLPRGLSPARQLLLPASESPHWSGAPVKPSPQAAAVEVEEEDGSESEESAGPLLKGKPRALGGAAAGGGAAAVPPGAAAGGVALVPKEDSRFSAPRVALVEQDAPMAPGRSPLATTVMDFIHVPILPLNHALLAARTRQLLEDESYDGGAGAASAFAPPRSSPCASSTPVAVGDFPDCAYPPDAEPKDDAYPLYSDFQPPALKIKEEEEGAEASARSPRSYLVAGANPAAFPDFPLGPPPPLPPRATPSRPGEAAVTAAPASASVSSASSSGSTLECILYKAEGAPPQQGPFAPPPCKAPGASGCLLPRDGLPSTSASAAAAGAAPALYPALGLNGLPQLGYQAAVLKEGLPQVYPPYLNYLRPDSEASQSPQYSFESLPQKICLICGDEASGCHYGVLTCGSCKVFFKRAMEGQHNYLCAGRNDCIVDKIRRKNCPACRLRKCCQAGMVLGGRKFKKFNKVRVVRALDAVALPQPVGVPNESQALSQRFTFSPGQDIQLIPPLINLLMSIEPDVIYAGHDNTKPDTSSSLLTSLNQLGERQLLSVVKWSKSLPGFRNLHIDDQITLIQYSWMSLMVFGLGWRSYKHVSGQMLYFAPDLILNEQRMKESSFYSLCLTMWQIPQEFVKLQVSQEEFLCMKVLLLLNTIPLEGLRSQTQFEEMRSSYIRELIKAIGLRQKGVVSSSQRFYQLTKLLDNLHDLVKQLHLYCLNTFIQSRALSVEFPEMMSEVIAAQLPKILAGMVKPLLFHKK
Procedure, shortened: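 Seed PR-UAS-bla HEK 293T cells (2% charcoal-stripped FBS), incubate 6 hr at 37C; add compounds in DMSO, 16 hr at 37C; add LiveBLAzer B/G substrate, 2 hr RT; read fluorescence intensity.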

[15] = biological target: Progesterone receptor (Homo sapiens) (UniProt P06401); assay: qHTS assay to identify small molecule antagonists of the progesterone receptor (PR) signaling pathway (AID 1346795; active means well fitted inhibition curve with a large enough effect in the signal ratio in the repeat runs, not every such curve was filed as active; the % refers to the signal ratio)
Procedure, shortened: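 Screening used a GripTite HEK293T line with PR-responsive UAS-beta-lactamase. Cells were challenged with compound in the presence of 1 nM R5020 final for 16 hr at 37C; B/G FRET substrate, 2 hr room temperature, fluorescence.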

[16] = qHTS assay to identify small molecule antagonists of the progesterone receptor (PR) signaling pathway - cell viability counter screen (AID 1346798); further: series mostly up to about 92 µM; nearly all actives have a fitted effect of over 50% in size
Procedure, shortened: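 Measures cytotoxicity in parallel with the PR antagonist reporter read: HEK293T PR-UAS-bla cells get compound and R5020 for 16 hr, and remaining viable cells are quantified by CellTiter-Glo luminescence.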

[17] = qHTS assay to identify small molecule antagonists of the TGF-beta/Smad signaling pathway - cell viability counter screen (AID 1346824); further: nearly all actives have a fitted effect of over 50% in size
Procedure, shortened: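 Cytotoxicity counter-screen run in the same wells as the beta-lactamase Smad reporter read: CellTiter-Glo luminescence after 30 min at room temperature. HEK 293T SBE-bla cells had 5 hr compound exposure at 37 C with TGF-beta1 (0.25 ng/mL stock).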

[18] = qHTS assay to identify small molecule antagonists of the sonic hedgehog signaling (Shh) pathway (AID 1259369; calls by dose curve; further: nearly all actives have a fitted effect of over 45% in size)
Procedure, shortened: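 Stable Gli1-Luc reporter NIH/3T3 clone; quantitative HTS in stimulated mode with conditioned medium. Luminescence measured after 24hr compound treatment at 37 C.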

[19] = biological target: Estrogen receptor (Homo sapiens) (UniProt P03372); assay: qHTS assay to identify small molecule agonists of the estrogen receptor alpha (ER-alpha) signaling pathway in the presence of an antagonist (AID 1259383; calls by dose curve; further: top concentration of the series differs between compounds; nearly all actives have a fitted effect of over 15% in size)
Chain of Estrogen receptor (Homo sapiens) (P03372 whole entry, looked up): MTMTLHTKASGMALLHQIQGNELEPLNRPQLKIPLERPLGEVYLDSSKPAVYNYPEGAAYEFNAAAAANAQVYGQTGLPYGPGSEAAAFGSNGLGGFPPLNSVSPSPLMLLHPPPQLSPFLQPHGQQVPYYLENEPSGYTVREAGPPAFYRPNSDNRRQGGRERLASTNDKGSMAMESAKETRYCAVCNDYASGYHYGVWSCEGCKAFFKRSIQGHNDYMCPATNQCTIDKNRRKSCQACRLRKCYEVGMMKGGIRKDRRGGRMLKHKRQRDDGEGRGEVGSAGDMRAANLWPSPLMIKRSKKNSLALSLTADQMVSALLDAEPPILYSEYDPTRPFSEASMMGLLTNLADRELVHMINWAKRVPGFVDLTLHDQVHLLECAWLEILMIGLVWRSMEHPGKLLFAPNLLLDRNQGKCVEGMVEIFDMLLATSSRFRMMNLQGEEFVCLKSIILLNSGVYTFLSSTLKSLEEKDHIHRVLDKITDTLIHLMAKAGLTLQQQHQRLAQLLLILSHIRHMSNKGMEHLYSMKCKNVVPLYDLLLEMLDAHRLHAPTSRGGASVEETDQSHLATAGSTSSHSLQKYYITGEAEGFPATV
Procedure, shortened: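 Readout was ERE-driven luciferase luminescence in VM7Luc4E2 cells, which express full-length ER-alpha endogenously. Compounds were tested at 15 concentrations for 22hr alongside 10.0nM ICI-182,780 (final concentration).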

[20] = qHTS assay to identify small molecule agonists of the progesterone receptor (PR) signaling pathway - cell viability counter screen (AID 1346799; calls by dose curve; further: nearly all actives have a fitted effect of over 45% in size)
Procedure, shortened: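 Using the same plates as the PR reporter screen, HEK293T PR-UAS-bla cells received compounds for 16 hr at 37C and were then lysed with CellTiter-Glo; luminescence was read 30 min later at room temperature.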
On the % scale 0 is the no-effect control and ±100 the full control effect.

C[CH2][Ge]([Cl])([CH2]C)[CH2]C
inactive: Potency [1] | outcome [2] | Potency [3] | Potency [4] | outcome [5] | Potency [6] | outcome [7] | Potency [8] | outcome [9] | outcome [10] | outcome [11] | outcome [12] | Potency [13] | Potency [14] | Potency [15] | Potency [16] | outcome [17]

Cc1nc(C)nc(N2C[C@@H](C)N(c3ccnc([C@@H](C)O)n3)[C@@H](C)C2)n1
inactive: Potency [1] | outcome [2] | Potency [3] | Potency [4] | outcome [5] | Potency [18] | Potency [8] | outcome [10] | outcome [19] | outcome [11] | outcome [12] | Potency [13] | Potency [16] | Potency [20] | outcome [17]

CCCCCCCCCCCCCCCCI
inactive: activity change, negative = inhibition [1] 1.82% [at 19 µM] | activity change, negative = cytotoxicity [2] -1.08% [at 19 µM] | viability change, negative = cytotoxic [3] 5% [at 19 µM] | viability change, negative = cytotoxic [4] -1.6% [at 19 µM] | activity change [5] -0.0263% [at 18.9 µM] | activation [6] 0.348% [at 19 µM] | activity, negative = inhibition [7] 2.97% [at 19 µM] | activity change, negative = cytotoxicity [8] -1.43% [at 19 µM] | activity change, negative = cytotoxicity [9] -6.04% [at 19 µM] | activity change, negative = cytotoxicity [10] -0.0745% [at 19 µM] | cAMP activity change [11] 5% [at 18.9 µM] | activity change, negative = inhibition [12] -4.61% [at 19 µM] | activity change, negative = cytotoxicity [13] -3.61% [at 19 µM] | activation [14] 0.0661% [at 19 µM] | activity change, negative = inhibition [15] -3.13% [at 18.9 µM] | activity change, negative = cytotoxicity [16] 17.5% [at 18.9 µM] | activity change, negative = cytotoxicity [20] -9.05% [at 19 µM] | viability change, negative = cytotoxic [17] -2.44% [at 15.8 µM]

CC1CCC(C(C)(C)S)C(=O)C1 (centres undefined)
inactive: Potency [1] | outcome [2] | Potency [3] | Potency [4] | outcome [5] | Potency [6] | outcome [7] | Potency [8] | outcome [9] | outcome [10] | outcome [19] | outcome [11] | outcome [12] | Potency [13] | Potency [15] | Potency [16] | Potency [20] | outcome [17]

CC(=O)OCCCc1ccccc1
inactive: Potency [1] | outcome [2] | Potency [3] | Potency [4] | outcome [5] | Potency [6] | outcome [7] | Potency [8] | outcome [9] | outcome [10] | outcome [11] | outcome [12] | Potency [13] | Potency [14] | Potency [15] | Potency [16] | Potency [20] | outcome [17]

C=C[C@@H](C)CCC=C(C)C
inactive: Potency [1] | outcome [2] | Potency [3] | Potency [4] | outcome [5] | Potency [6] | outcome [7] | Potency [8] | outcome [9] | outcome [10] | outcome [11] | outcome [12] | Potency [13] | Potency [14] | Potency [15] | Potency [16] | Potency [20] | outcome [17]

O=C(Nc1cccc(C2=NCCN2)c1)Nc1cccc(C2=NCCN2)c1
inactive: activity change, negative = inhibition [1] 3.65% [at 19 µM] | activity change, negative = cytotoxicity [2] 1.17% [at 19 µM] | viability change, negative = cytotoxic [3] 8.12% [at 19 µM] | viability change, negative = cytotoxic [4] 0.404% [at 19 µM] | activity change [5] 1.95% [at 18.9 µM] | activity change, negative = inhibition [18] 17.1% [at 19 µM] | activity change, negative = cytotoxicity [8] 1.81% [at 19 µM] | activity change, negative = cytotoxicity [9] 2.07% [at 19 µM] | activity change, negative = cytotoxicity [10] -2.3% [at 19 µM] | activation [19] 0.321% [at 19 µM] | activity change, negative = cytotoxicity [13] 1.98% [at 19 µM] | activity change, negative = cytotoxicity [16] 21% [at 18.9 µM] | activity change, negative = cytotoxicity [20] 7.7% [at 19 µM] | viability change, negative = cytotoxic [17] -4.13% [at 15.8 µM]

CN(C)CCOCCN(C)CCO
inactive: Potency [1] | outcome [2] | Potency [3] | Potency [4] | outcome [5] | Potency [18] | outcome [9] | outcome [10] | outcome [19] | outcome [11] | outcome [12] | Potency [13] | Potency [14] | Potency [15] | Potency [20] | outcome [17]

— PubChem BioAssay (Tox21)
